{
  "source": "the supplement of paper PMC3545927",
  "sequences": {"B1": {"name": "HC695 (peptide)", "chain": "CAFLATCINGAGNASASA"}, "B2": {"name": "HC293 (peptide)", "chain": "CALVGSATLCAGNASASA"}, "B3": {"name": "HC2433 (peptide)", "chain": "CARREVPCHRAGNASASA"}, "B4": {"name": "FS-2136 (peptide)", "chain": "CAREPRLVGGAGNASASA"}, "B5": {"name": "HC696 (peptide)", "chain": "CAATCINGVCAGNASASA"}, "B6": {"name": "FS-1170 (peptide)", "chain": "CASTRRRPRHAGNASASA"}, "B7": {"name": "HC307 (peptide)", "chain": "CAFSPRRHWTAGNASASA"}, "B8": {"name": "FS-1156 (peptide)", "chain": "CARHGRRRRHAGNASASA"}, "B9": {"name": "FS-917 (peptide)", "chain": "CARPGRLDRHAGNASASA"}, "B10": {"name": "HC911 (peptide)", "chain": "CAFVAPGERPAGNASASA"}, "B11": {"name": "FS-1621 (peptide)", "chain": "CAYRCRRPRHAGNASASA"}, "B12": {"name": "FS-638 (peptide)", "chain": "CAAAARRRRHAGNASASA"}, "B13": {"name": "HC1568 (peptide)", "chain": "CAAAWETARHAGNASASA"}, "B14": {"name": "FS-1293 (peptide)", "chain": "CATRRRTPRPAGNASASA"}, "B15": {"name": "FS-1589 (peptide)", "chain": "CAFQNRRARHAGNASASA"}},
  "molecular_target": "furin, P09958",
  "sequence (P09958 whole entry, the tested form may be a part)": "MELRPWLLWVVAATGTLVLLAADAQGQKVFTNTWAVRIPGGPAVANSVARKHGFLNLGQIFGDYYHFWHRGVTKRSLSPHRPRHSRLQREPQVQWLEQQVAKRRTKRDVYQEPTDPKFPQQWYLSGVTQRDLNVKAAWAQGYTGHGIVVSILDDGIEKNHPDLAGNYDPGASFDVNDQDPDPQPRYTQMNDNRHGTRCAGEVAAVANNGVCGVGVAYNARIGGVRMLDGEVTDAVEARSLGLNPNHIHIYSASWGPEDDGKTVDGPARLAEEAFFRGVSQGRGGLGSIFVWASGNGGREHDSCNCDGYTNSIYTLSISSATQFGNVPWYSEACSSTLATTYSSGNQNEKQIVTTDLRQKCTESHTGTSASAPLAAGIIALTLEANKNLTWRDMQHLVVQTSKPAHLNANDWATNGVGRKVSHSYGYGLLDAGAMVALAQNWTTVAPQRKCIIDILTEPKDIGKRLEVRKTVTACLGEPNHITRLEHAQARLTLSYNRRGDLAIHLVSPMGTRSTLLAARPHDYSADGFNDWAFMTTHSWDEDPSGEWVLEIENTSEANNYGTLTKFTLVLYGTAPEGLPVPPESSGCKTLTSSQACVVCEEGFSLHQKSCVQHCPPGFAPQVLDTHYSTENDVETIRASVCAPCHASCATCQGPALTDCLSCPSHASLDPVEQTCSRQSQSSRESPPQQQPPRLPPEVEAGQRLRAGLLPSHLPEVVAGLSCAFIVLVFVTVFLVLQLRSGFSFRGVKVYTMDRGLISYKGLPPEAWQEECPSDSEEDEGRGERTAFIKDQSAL",
  "experiment": "furin cleavage Z-score vs untreated control; higher = more cleavage, active = 3.5 or more, inactive = 1 or less, 8 variable residues between constant flanks",
  "outline": "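Cleavage by purified furin was measured on 8-mer peptides fused to a cDNA oligonucleotide and held on magnetic beads by their N-terminus. Reactions (0.01 ml, 1:10 enzyme:substrate) ran 7.5, 15 or 30 min in 50 mM HEPES pH 7.5 with CaCl2 and NaCl. Released DNA was adapter-tagged by PCR and sequenced, with read counts giving abundance. Log counts versus furin-free reactions were lowess-adjusted and scaled by median absolute deviation to give the cleavage Z-score.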",
  "note": "The list shows a part of the results. How many sequences the whole screen found active is unknown.",
  "data": [
    {"sequence": "B1", "values": [
      {"measurement": "furin cleavage Z-score", "setting": "7.5 min", "value": "-1 (inactive)"},
      {"measurement": "furin cleavage Z-score", "setting": "15 min", "value": "-1.97 (inactive)"},
      {"measurement": "furin cleavage Z-score", "setting": "30 min", "value": "0.404 (inactive)"}
    ]},
    {"sequence": "B2", "values": [
      {"measurement": "furin cleavage Z-score", "setting": "7.5 min", "value": "-0.853 (inactive)"},
      {"measurement": "furin cleavage Z-score", "setting": "15 min", "value": "-0.387 (inactive)"},
      {"measurement": "furin cleavage Z-score", "setting": "30 min", "value": "-0.923 (inactive)"}
    ]},
    {"sequence": "B3", "values": [
      {"measurement": "furin cleavage Z-score", "setting": "7.5 min", "value": "0.899 (inactive)"},
      {"measurement": "furin cleavage Z-score", "setting": "15 min", "value": 1.63},
      {"measurement": "furin cleavage Z-score", "setting": "30 min", "value": 1.91}
    ]},
    {"sequence": "B4", "values": [
      {"measurement": "furin cleavage Z-score", "setting": "7.5 min", "value": "-1.44 (inactive)"},
      {"measurement": "furin cleavage Z-score", "setting": "15 min", "value": "-0.28 (inactive)"},
      {"measurement": "furin cleavage Z-score", "setting": "30 min", "value": "0.256 (inactive)"}
    ]},
    {"sequence": "B5", "values": [
      {"measurement": "furin cleavage Z-score", "setting": "7.5 min", "value": "-1.44 (inactive)"},
      {"measurement": "furin cleavage Z-score", "setting": "15 min", "value": "-0.421 (inactive)"},
      {"measurement": "furin cleavage Z-score", "setting": "30 min", "value": "-0.171 (inactive)"}
    ]},
    {"sequence": "B6", "values": [
      {"measurement": "furin cleavage Z-score", "setting": "7.5 min", "value": "4.52 (active)"},
      {"measurement": "furin cleavage Z-score", "setting": "15 min", "value": 3.46},
      {"measurement": "furin cleavage Z-score", "setting": "30 min", "value": 2.74}
    ]},
    {"sequence": "B7", "values": [
      {"measurement": "furin cleavage Z-score", "setting": "7.5 min", "value": "0.332 (inactive)"},
      {"measurement": "furin cleavage Z-score", "setting": "15 min", "value": "-0.669 (inactive)"},
      {"measurement": "furin cleavage Z-score", "setting": "30 min", "value": "-0.85 (inactive)"}
    ]},
    {"sequence": "B8", "values": [
      {"measurement": "furin cleavage Z-score", "setting": "7.5 min", "value": "10.6 (active)"},
      {"measurement": "furin cleavage Z-score", "setting": "15 min", "value": "11.5 (active)"},
      {"measurement": "furin cleavage Z-score", "setting": "30 min", "value": "8.22 (active)"}
    ]},
    {"sequence": "B9", "values": [
      {"measurement": "furin cleavage Z-score", "setting": "7.5 min", "value": 1.02},
      {"measurement": "furin cleavage Z-score", "setting": "15 min", "value": "-0.871 (inactive)"},
      {"measurement": "furin cleavage Z-score", "setting": "30 min", "value": "0.899 (inactive)"}
    ]},
    {"sequence": "B10", "values": [
      {"measurement": "furin cleavage Z-score", "setting": "7.5 min", "value": "-1.27 (inactive)"},
      {"measurement": "furin cleavage Z-score", "setting": "15 min", "value": "-0.656 (inactive)"},
      {"measurement": "furin cleavage Z-score", "setting": "30 min", "value": "-0.848 (inactive)"}
    ]},
    {"sequence": "B11", "values": [
      {"measurement": "furin cleavage Z-score", "setting": "7.5 min", "value": "0.22 (inactive)"},
      {"measurement": "furin cleavage Z-score", "setting": "15 min", "value": 1.07},
      {"measurement": "furin cleavage Z-score", "setting": "30 min", "value": "0.99 (inactive)"}
    ]},
    {"sequence": "B12", "values": [
      {"measurement": "furin cleavage Z-score", "setting": "7.5 min", "value": "5.47 (active)"},
      {"measurement": "furin cleavage Z-score", "setting": "15 min", "value": "5.84 (active)"},
      {"measurement": "furin cleavage Z-score", "setting": "30 min", "value": "3.86 (active)"}
    ]},
    {"sequence": "B13", "values": [
      {"measurement": "furin cleavage Z-score", "setting": "7.5 min", "value": "0.137 (inactive)"},
      {"measurement": "furin cleavage Z-score", "setting": "15 min", "value": "0.318 (inactive)"},
      {"measurement": "furin cleavage Z-score", "setting": "30 min", "value": "-0.358 (inactive)"}
    ]},
    {"sequence": "B14", "values": [
      {"measurement": "furin cleavage Z-score", "setting": "7.5 min", "value": "-0.0603 (inactive)"},
      {"measurement": "furin cleavage Z-score", "setting": "15 min", "value": "-0.269 (inactive)"},
      {"measurement": "furin cleavage Z-score", "setting": "30 min", "value": "0.573 (inactive)"}
    ]},
    {"sequence": "B15", "values": [
      {"measurement": "furin cleavage Z-score", "setting": "7.5 min", "value": "9.77 (active)"},
      {"measurement": "furin cleavage Z-score", "setting": "15 min", "value": "11.1 (active)"},
      {"measurement": "furin cleavage Z-score", "setting": "30 min", "value": "10.3 (active)"}
    ]}
  ]
}
